SW480 rereplic: induces DNA re-replication in SW480 colon adenocarcinoma cells; SW480 DNA re-replication, Hoechst DNA content imaging, 48 h; hit rate 1.8% among 340,000; Potency, µM (top dose mostly 46.1 µM), inactives show at the top dose re-replication activation, hits mostly activators; note: % of control where 0% means no effect; nearly all actives have a fitted effect of over 55% in size
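Image-based read-out: total Hoechst fluorescence of nuclei (405 nm excitation, 500-530 nm emission), with hits raising the fraction of high-intensity nuclei. SW480 colon cells incubated 48 hr with compounds at 37 C.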
KB-V1 cytotox: KB-V1 MDR subline cytotoxicity; KB-V1 MDR cells viability, CellTiter-Glo, 72 h; Potency, µM (titrated, usually from 46.1 µM), usual class: cytotoxic; hit rate 3.4% among 400,000; AID 1347076; note: % is set by controls: 0 for no effect and ±100 for the full control effect; nearly all actives have a fitted effect of over 60% in size
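KB-V1, DMEM (no phenol red) + 10% FBS; cpd pin-transferred, titration series; 72 h, 37 degrees C; CellTiter-Glo, luminescence. Data normalized, curve-fit.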
HT1080-NT tox: kills 2HG-producing HT-1080-NT fibrosarcoma cells; HT-1080-NT fibrosarcoma viability, CellTiter-Glo ATP luminescence, 48 h; Potency, µM (series often up to 46.1 µM), inactives show top-dose activity, negative = less viability, usual class: cytotoxic; hit rate 1.6% among 360,000;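 note: NT is the 2HG producing partner of a matched IDH1 knockdown line; 0% = DMSO-treated cells and -100% = media-only wells without cells; nearly all actives have a fitted effect of over 55% in size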
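HT-1080-NT fibrosarcoma cells (2HG-overproducing), 750 cells/well in RPMI with 5% FBS, dosed after 2 h and incubated 48 h at 37C. CellTiter-Glo luminescence normalized to DMSO and no-cell wells; concentration-response curves fitted and classed.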
KB-3-1 tox: kills parental KB-3-1 adenocarcinoma cells. KB-3-1 viability, CellTiter-Glo ATP luminescence, 72 h. Potency, µM (doses to about 46.1 µM), hits mostly cytotoxic. hit rate 1.4% among 400,000. AID 1347075; note: % is set by controls: 0 for no effect and ±100 for the full control effect; nearly all actives have a fitted effect of over 60% in size
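Multi-concentration cytotoxicity screen in KB-3-1 cells grown in DMEM lacking phenol red with 10% FBS. After 72 h at 37 °C with compound, ATP-dependent luminescence was recorded.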
MCF10A rereplic: inducers of DNA re-replication in MCF 10A breast cells. MCF 10A DNA re-replication, Hoechst nuclear intensity, 48 h. Potency, µM (top dose mostly 46.1 µM), without a hit: top-dose activity, positive = re-replication, most hits filed as activators. hit rate 2.9% among 350,000; note: % of control where 0% means no effect; nearly all actives have a fitted effect of over 50% in size
HT1080 IDH1KD tx: kills HT-1080 cells with IDH1 knockdown. HT-1080 IDH1 knockdown viability, ATP luminescence, 48 h. Potency, µM (doses to about 46.1 µM), for the others: at the highest dose activity, negative = toxicity, usual class: cytotoxic. hit rate 2% among 360,000;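 note: 0% = DMSO wells and -100% = cell-free medium wells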
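HT-1080-IDH1KD cells (IDH1 knocked down), 750/well in RPMI with 5% FBS, treated with compound 48 h at 37 degrees C. Viability by CellTiter-Glo luminescence, normalised to DMSO and no-cell wells; concentration-response curves classed.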
* hit, by the source's call; [ ] = remark or other dose. The list is not random: actives were taken first. Their share in the collection is about 8%. Calls come from the whole dose curve; as a rule, active = well fitted curve in the direction sought with a large enough effect; inconclusive = small, poorly fitted or top-dose-only effect, or another doubt; inactive = no such curve, though single readings can be large; an effect the other way counts as inactive or inconclusive. Potency is the fitted concentration of half-maximal effect.

For CN=c1sc2ccccc2n1CC(O)COc1ccccc1 (centres undefined) the results were SW480 rereplic 3%, KB-V1 cytotox 15µM*, HT1080-NT tox 1%, KB-3-1 tox inactive, MCF10A rereplic 20% and HT1080 IDH1KD tx -9%.
Screening Cc1cc(C(=O)N/N=C/c2ccco2)c2ccccc2n1 returned SW480 rereplic inconclusive, KB-V1 cytotox inactive, HT1080-NT tox -15%, KB-3-1 tox inactive, MCF10A rereplic inconclusive and HT1080 IDH1KD tx -24%.
For COc1ccc(C2/C=C\CC(NC(=O)OCC3c4ccccc4-c4ccccc43)CC(=O)N2Cc2ccccc2F)cc1 (centres undefined) the results were SW480 rereplic 13%, KB-V1 cytotox inactive, HT1080-NT tox 0%, KB-3-1 tox inactive, MCF10A rereplic -7% and HT1080 IDH1KD tx -12%.
`Cn1cc(C(=O)c2ccc(Cl)cc2Cl)cc1C(=O)N/N=C(\N)COc1ccc(Cl)cc1` gave SW480 rereplic inconclusive, KB-V1 cytotox inconclusive, HT1080-NT tox inconclusive, KB-3-1 tox inconclusive, MCF10A rereplic 9% and HT1080 IDH1KD tx 16µM*.
Screening Cc1c(O)ccc(/C=N/Nc2nc(-c3cccnc3)nc3ccccc23)c1O returned SW480 rereplic inconclusive, KB-V1 cytotox inconclusive, HT1080-NT tox 18µM*, KB-3-1 tox inactive, MCF10A rereplic inconclusive and HT1080 IDH1KD tx inconclusive.
Clc1ccc(Oc2cnns2)c(Cl)c1 was read as SW480 rereplic -1%, KB-V1 cytotox inactive, HT1080-NT tox 4%, KB-3-1 tox inactive, MCF10A rereplic 5% and HT1080 IDH1KD tx 3%.
For COC(=O)[C@@]12C[C@@H](CC(=O)NCC34CC5CC(CC(C5)C3)C4)C(=O)N(CCc3ccc(OC)c(OC)c3)C1=CCC(C)(C)C2 the results were KB-V1 cytotox 23µM*, HT1080-NT tox inconclusive, KB-3-1 tox inconclusive and HT1080 IDH1KD tx inconclusive.
Screening COc1cccc(-n2nnnc2SCC(=O)NC2CCCC2)c1 returned SW480 rereplic -2%, KB-V1 cytotox 21µM*, HT1080-NT tox -3%, KB-3-1 tox inactive, MCF10A rereplic 3% and HT1080 IDH1KD tx -1%.
Screening CC1CCCCN1S(=O)(=O)c1ccc(C(=O)N(CCCN(C)C)c2nc3ccc(Br)cc3s2)cc1 (centres undefined) returned SW480 rereplic inconclusive, KB-V1 cytotox 23µM*, HT1080-NT tox 18µM*, KB-3-1 tox inconclusive, MCF10A rereplic inconclusive and HT1080 IDH1KD tx inconclusive.
`CC(=O)c1cccc(-c2ccnc3c2CC(C(=O)NCc2ccc(F)c(F)c2)O3)c1` (centres undefined) gave KB-V1 cytotox inconclusive, HT1080-NT tox inconclusive, KB-3-1 tox 5.2µM* and HT1080 IDH1KD tx inconclusive.
`O=C(CC1N=C2c3ccccc3N=C(SCc3ccc(F)cc3)N2C1=O)NC1CCCCC1` (centres undefined) gave KB-V1 cytotox inactive and KB-3-1 tox inactive.
`CCOC(=O)N1CCN(C(=O)c2ccc3nc(SCc4ccc(F)cc4)n(C)c3c2)CC1` gave SW480 rereplic -4%[9.22 µM], KB-V1 cytotox 9.2µM*, HT1080-NT tox -8%, KB-3-1 tox inactive, MCF10A rereplic 17% and HT1080 IDH1KD tx -7%.
Screening CCC(=O)N1CCc2cc(S(=O)(=O)CCC(=O)NCCc3ccccc3)ccc21 returned SW480 rereplic -1%, KB-V1 cytotox inactive, HT1080-NT tox -12%, KB-3-1 tox inactive, MCF10A rereplic 24% and HT1080 IDH1KD tx 1%.
COc1ccc(Cl)cc1C(=O)Nc1ccccc1N1CCN(C)CC1 was read as SW480 rereplic 14%, KB-V1 cytotox 5.8µM*, HT1080-NT tox -7%, KB-3-1 tox inactive, MCF10A rereplic 28% and HT1080 IDH1KD tx -1%.
Cc1ccc(C)c(NC(=O)CCN2C(=O)c3ccccc3C2=O)c1 was read as SW480 rereplic -19%, KB-V1 cytotox inconclusive, HT1080-NT tox 10%, KB-3-1 tox inactive, MCF10A rereplic 3% and HT1080 IDH1KD tx 1%.
`O=C(Cc1cccs1)Nc1cccc(-c2nc3cc4ccccc4cc3[nH]2)c1` gave SW480 rereplic 1%, KB-V1 cytotox inconclusive, HT1080-NT tox 23µM*, KB-3-1 tox inconclusive, MCF10A rereplic inconclusive and HT1080 IDH1KD tx inconclusive.

Screening data from PubChem.
